# Rpn11 block = blocks the human proteasome subunit Rpn11; O00487; human 26S proteasome, Ub4-pepOG fluorescence polarization; 20S core pre-blocked with epoxomicin; inhibition, % at 20 µM; hit rate 0.59% among 360,000;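 active = inhibition at 20 µM, scaled to each plate's controls, above about 33%, limit read from the data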
# HNF4A DNA FP = change in binding of human HNF4 alpha to DNA | hit rate 0.3% among 360,000 | AID 1224865 | activity change, % at 10 µM | HNF4a-FITC DNA binding, fluorescence polarization, 1 h; in the data active = activity change above about 30%, passing the limit was not always enough
# Myeloid diff MLP = myeloid differentiation induction; calls only at 10 µM; ER-HoxA9 myeloid progenitors, lysozyme-GFP differentiation, flow cytometry; AID 624256; hit rate 1% among 360,000;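 active = normalized GFP-positive differentiation at or above the plate's own cutoff, the solvent-only control mean plus 3 SD; inconclusive = no clear call, values can overlap the other calls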;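 note: cells exposed to compound for four days before flow analysis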
# TPT1 inh = inhibitors of Candida albicans tRNA 2'-phosphotransferase TPT1. recombinant caTPT1, FP RNA substrate dephosphorylation. inhibition, % at 5 µM. hit rate 0.81% among 300,000. AID 1962;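 active = inhibition above the mean of all tested compounds plus 3 SD, set per screening campaign, cut at about 24% in these data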;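 note: plate controls were DMSO alone for no effect and ferristatin control at 100 nM for full effect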
# TPT1 inh confirm = confirmation of Candida albicans TPT1 inhibitors; shares compounds with TPT1 inh; hit rate 74% among 2,400; inhibition, % at 5 µM; recombinant caTPT1, fluorescence polarization, RNase T1 coupled;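 active = inhibition above the primary screen limit, the mean inhibition of all tested compounds plus 3 SD, cut at about 25% in these data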
# RNase T1 counter = counter-screen for TPT1 inhibitors: inhibitors of Aspergillus oryzae RNase T1. shares compounds with TPT1 inh. RNase T1 cleavage, fluorescence polarization, 1536-well. inhibition, % at 5 µM. hit rate 83% among 2,400;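 active = inhibition above the solvent-only control well mean plus 3 SD, limit set per screening run, cut at about 23% in these data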;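 note: plate controls were DMSO wells with enzyme for no effect and wells without RNase T1 for full effect; inhibitors block cleavage so intact labeled substrate keeps polarization high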
# Rpn11 inh conf = confirmation of human proteasome Rpn11 inhibitors | shares compounds with Rpn11 block | purified human 26S proteasome, Ub4-pepOG fluorescence polarization; proteasome pretreated with epoxomicin | inhibition, % at 20 µM | hit rate 29% among 1,900 | AID 602318
# MMP-2 inh = blocks human MMP-2, flagging nonselective RPN11 hits. shares compounds with Rpn11 block. recombinant MMP-2, FRET peptide cleavage fluorescence. inhibition, % at 20 µM. hit rate 4% among 1,900. AID 602330;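 note: human MMP-2 activated beforehand with APMA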
# Thrombin inh = counter-screen for RPN11 inhibitors: inhibition of bovine thrombin | shares compounds with Rpn11 block | bovine thrombin cleavage of Ub4-pepOG, fluorescence polarization | inhibition, % at 20 µM | hit rate 13% among 1,900;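 active = mean inhibition at least 40% at 20 µM, or signal 3 deviations below plate average, so some actives read negative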;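 note: plate controls were thrombin with DMSO for no effect and buffer wells lacking thrombin for full effect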
# Target sequence (P00735 whole entry, looked up): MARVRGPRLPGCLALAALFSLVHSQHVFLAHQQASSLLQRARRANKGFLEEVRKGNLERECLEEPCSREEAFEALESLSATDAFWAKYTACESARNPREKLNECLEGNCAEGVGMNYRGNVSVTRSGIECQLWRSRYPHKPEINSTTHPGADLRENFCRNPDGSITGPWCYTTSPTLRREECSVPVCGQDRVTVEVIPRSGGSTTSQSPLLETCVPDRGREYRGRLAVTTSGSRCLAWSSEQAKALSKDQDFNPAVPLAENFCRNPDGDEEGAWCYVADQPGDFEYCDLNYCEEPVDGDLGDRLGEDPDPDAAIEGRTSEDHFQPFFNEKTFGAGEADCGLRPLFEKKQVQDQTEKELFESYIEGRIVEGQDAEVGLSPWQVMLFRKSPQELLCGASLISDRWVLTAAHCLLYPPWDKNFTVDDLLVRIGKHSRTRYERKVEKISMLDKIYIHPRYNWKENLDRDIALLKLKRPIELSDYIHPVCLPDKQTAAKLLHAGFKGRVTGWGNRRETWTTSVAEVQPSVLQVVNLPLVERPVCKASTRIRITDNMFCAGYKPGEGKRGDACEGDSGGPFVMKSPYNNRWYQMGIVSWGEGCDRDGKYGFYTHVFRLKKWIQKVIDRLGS
# * marks the source's active call; other numbers are inactive results; i = inactive; ? = inconclusive; / = no result shown; + = active, no number. Most compounds without a hit are left out; they make up all but 2.1% or so of the library. Cut-off read from the data, not from the text of the source, unless noted: active = inhibition above about 40%; inactive = the rest.
SMILES,Rpn11 block,HNF4A DNA FP,Myeloid diff MLP,TPT1 inh,TPT1 inh confirm,RNase T1 counter,Rpn11 inh conf,MMP-2 inh,Thrombin inh
CCN(CC)CC(=O)Nc1ccc(-c2nc3cc(NC(=O)CN(CC)CC)ccc3o2)cc1,-8,-1,i,-1,/,/,/,/,/
COc1cccc(Cn2nc3c4cc(F)ccc4n(Cc4ccc(F)cc4)cc-3c2=O)c1,4,2,i,-3,/,/,/,/,/
CCCCC1(C)OC(=O)C(=Cc2ccc(N(CC)CC)cc2)C(=O)O1 (stereo not given),55*,7,i,92*,167*,155*,92*,-29,90*
O=C(O)COc1ccccc1/C=C1\SC(=S)N(NC(=O)c2ccccc2O)C1=O,41*,8,i,31*,31*,40*,58*,-9,54*
COc1cc(/C=C/c2nc3ccccc3c(=O)[nH]2)cc(Br)c1O,109*,35,?,50*,79*,78*,43*,-23,19
Cc1ccc(S(=O)(=O)Nc2cc(C)cn(Cc3ccc(F)cc3)c2=O)cc1,60*,18,i,24*,36*,47*,33,-19,59*
CCN(CC(=O)NCc1cccs1)C(=O)CCc1c[nH]c2ccccc12,-1,3,i,1,/,/,/,/,/
Clc1ccc(CNCCC2=CCCCC2)cc1,1,-3,i,-4,/,/,/,/,/
Cc1cc(C)n2c(NC3CCCCC3)c(-c3ccccn3)nc2n1,/,3,i,/,/,/,/,/,/
O=C(N/N=C/c1c(O)ccc2ccccc12)c1[nH]ncc1Br,80*,23,?,32*,64*,63*,67*,-19,23
CC(C)C1Cc2c(sc(NC(=S)NC(=O)c3ccccc3)c2C#N)CO1 (stereo not given),2,6,i,1,/,/,/,/,/
CCOc1ccccc1CNC(=O)C1CCN(c2nnc(C)c3c(C)n(-c4ccc(C)cc4)nc23)CC1,36,9,?,4,/,/,/,/,/
COc1ccc(CC(=O)OCC(=O)c2ccc(F)cc2)cc1,0,-2,i,/,/,/,/,/,/
O=C(N/N=C/c1cc(Br)cc(Cl)c1O)c1ccc2c(c1)OCO2,+,17,i,35*,33*,45*,198*,25,13
CCOc1cc(S(=O)(=O)Nc2ccc(Cl)cn2)ccc1Cl,-1,2,i,-2,/,/,/,/,/
CCOc1ccc2nc(NC3=NC(c4ccc(OC)cc4)CC(=O)N3)nc(C)c2c1 (stereo not given),+,14,/,26*,18,25*,44*,i,-5
Cc1ccc2nc(/C(C#N)=C\c3ccc([N+](=O)[O-])o3)[nH]c2c1,48*,103,?,55*,47*,59*,12,-18,19
CCOC(=O)c1c(NC(=O)c2ccco2)n(C2CCCCC2)c2nc3ccccc3nc12,45*,16,/,31*,28*,39*,28,10,21
C#CNC(=O)C1(CC=C)CCNCC1,-1,2,i,-2,/,/,/,/,/
O=C1CC(=O)N(Cc2ccco2)C(=O)N1,162*,-5,i,92*,47*,59*,125*,38,64*
CCOc1ncccc1C(=O)OCC(=O)NC1CCCCC1,4,1,i,/,/,/,/,/,/
O=[N+]([O-])c1ccc(N/N=C/c2c[nH]c3ccccc23)cc1,115*,78*,+,125*,106*,109*,84*,-16,59*
CC[n+]1c(/C=C/Nc2ccccc2)oc2ccc(OC)cc21,57*,30,+,86*,95*,101*,45*,-26,32
C[C@@H]1CN([C@H](C)CO)C(=O)c2cc(Br)cnc2O[C@@H]1CN(C)C(=O)c1ccccc1,0,-2,i,/,/,/,/,/,/
C[C@H]1CCC(=O)N([C@H](CSc2ccc(Br)cc2)Cc2ccccc2)CC1,10,1,i,/,/,/,/,/,/
COc1ccc(C(CNC(=O)CNC(=O)c2cccc(C)c2)N2CCCCC2)cc1 (stereo not given),0,-1,i,/,/,/,/,/,/

# High-throughput results: PubChem BioAssay, several laboratories
